Inhibition data for 63 compounds are collected here from PubChem BioAssay AID2018 (Sanford-Burnham Center for Chemical Genomics, 2009).

The campaign covered roughly 1,200 compounds. About 600 (50%) were called active. Cut-off read from the data, not from the text of the source: active = inhibition above about 42%; inactive = the rest. So high a share suggests a set chosen from earlier hits. Some of the results follow. Potency and affinity values are given separately.

For the assay, the target named is SUMO-conjugating enzyme UBC9 (Homo sapiens) (UniProt P63279). Description: blockers of UBC9-mediated SUMO conjugation – biochemical, AlphaScreen, SUMOylation inhibitor project, confirmation (AID 2018). The settings on record: AlphaScreen in vitro SUMOylation assay; at 35 µM; active compounds read high.
Sequence of SUMO-conjugating enzyme UBC9 (Homo sapiens) (P63279 whole entry, looked up): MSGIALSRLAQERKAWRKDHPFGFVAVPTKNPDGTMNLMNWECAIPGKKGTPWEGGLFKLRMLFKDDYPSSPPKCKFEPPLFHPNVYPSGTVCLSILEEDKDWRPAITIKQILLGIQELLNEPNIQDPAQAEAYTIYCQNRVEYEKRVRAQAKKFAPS
Take `COc1ccc(N2C3=C(CC4=C2CCCC4=O)C(=O)CCC3)cc1`: the inhibition (in general, the relative decrease from the control value, in per cent) was 19.3% (inactive). For the compound `Nc1ccc(N2CCN(CCCCN3C(=O)C4CCCN4C3=O)CC2)cc1` (stereo not drawn), the inhibition was 29.6% (inactive). In the case of `CN1C(=O)c2cccc3c(S(=O)(=O)NCCc4ccccc4)ccc1c23`, the inhibition is -13% (inactive). Regarding `Cc1nc2ccc(-c3nc4cc(N)ccc4o3)cc2[nH]1`, the inhibition was -11.6% (inactive). `CC(=O)C1C(=O)C=C(c2ccco2)CC1c1ccccc1` (stereo not drawn): the inhibition was -5.3% (inactive). As to `Cc1ccc(C)c(S(=O)(=O)C(C#N)c2nc3ccccc3nc2N2CCCC2)c1` (stereo not drawn), the inhibition is 44.3% (active). On to `Cc1sc2nc3ccc(NCc4ccco4)nn3c(=O)c2c1C`, for which the inhibition was 0.9% (inactive).

Turning to `COC(=O)c1ccccc1-c1ccc(C(c2c(C)[nH][nH]c2=O)c2c(C)[nH][nH]c2=O)o1`, the inhibition is 88.2% (active). Regarding `O=C(NCc1ccco1)Nc1ccc2snnc2c1`, the inhibition is 11% (inactive).

As for `S=c1[nH]nc(-c2cccnc2)n1/N=C/C=C/c1ccco1`, the inhibition was 15.4% (inactive). With `CC(C)c1ccc(NC(=O)C[n+]2ccn(C3=C([O-])c4ccccc4C3=O)c2)cc1`, the inhibition was 61.2% (active). As for `CC(C)(C)c1cc(=O)n(-c2ccccc2)[nH]1`, the inhibition is 22.8% (inactive). In the case of `CCCCNC(=O)Oc1c(Br)cc2sc(=O)oc2c1Br`, the inhibition was 88.3% (active). With `CCCNC(=O)c1ccc2c(=O)c(O)c(-c3ccsc3)[nH]c2c1` the figure was 16.3% (inactive); with `Nc1c(C(=O)Nc2ccccc2)sc2nc(-c3ccco3)ccc12`, -10.2% (inactive); with `Oc1ccc(/C=N/Nc2cc(N3CCCC3)nc(N3CCCC3)n2)cc1O`, 102% (active).

Regarding `CCOC(=O)c1c(NC(=O)C2C3C=CC(CC3)C2C(=O)O)sc(C)c1CC` (stereo not drawn), the inhibition is 20% (inactive).

On to `Nc1cccc2cnccc12`, for which the inhibition was 45.1% (active).

For the compound `O=C1CC(c2ccco2)CC(O)=C1C=Nc1cc(Cl)ccc1Cl` (stereo not drawn), the inhibition was 17.2% (inactive).

As for `CCc1ccc(OCC(=O)N/N=C2\CC(=O)c3ccccc32)cc1`, the inhibition was 100% (active). Turning to `Cc1n[nH]c(=S)n(NC(=O)/C=C/C(=O)Nn2c(=S)[nH]nc(C)c2=O)c1=O`, the inhibition is 101% (active).

In the case of `CCOc1cc(/C=C2/C(=O)N(c3ccccc3)N=C2C)ccc1OC(=O)c1ccco1`, the inhibition is 73.7% (active). With `Nc1ccc2nc(-c3ccccc3)sc2c1` the figure was -1.4% (inactive). Consider `COCCNC(=S)Nc1ccc2nsnc2c1`, for which the inhibition is 6.6% (inactive).

Regarding `Oc1ccc(N=Cc2ccc(-c3cccs3)s2)cc1`, the inhibition was 52.6% (active). The figure for `Cc1ccc(C)c(S(=O)(=O)Nc2cc(SCC(=O)O)c(O)c3ccccc23)c1` is 51.2% (active); for `O=C(COc1ccc2oc(-c3ccco3)cc(=O)c2c1)N1CCCCC1` it is -2.7% (inactive). Turning to `COc1ccccc1NC(=O)Cn1nc(C)n2cccc2c1=O`, the inhibition was 0.4% (inactive). Regarding `Fc1cccc(Cl)c1C1Nc2cccc3cccc(c23)N1`, the inhibition was 53.9% (active).

Consider `CN(C)c1cccc2c(C=C(C#N)C#N)ccc(N(C)C)c12`, for which the inhibition is 19.4% (inactive). Take `CCOc1cc(CNc2cccc3ccccc23)cc(Br)c1OCC(=O)NC(C)(C)C`: the inhibition was -1.9% (inactive). With `CCOC(=O)CCc1c(C)c(C#N)c2[nH]c3ccccc3n2c1=O`, the inhibition is 73.9% (active). Take `COCCn1c(N)c(C(=O)OCc2ccccc2)c2nc3ccccc3nc21`: the inhibition was -26.1% (inactive). On to `CCOC(=O)C(CCCCOc1ccc([N+](=O)[O-])cc1)C(=O)OCC`, for which the inhibition was -21.9% (inactive). `CN(C)CCCn1c(N)c(C#N)c2nc3ccccc3nc21`: the inhibition was 38.6% (inactive).

On to `CC(=O)Nc1ccc(S(=O)(=O)Nc2cccn(Cc3ccc(C)cc3)c2=O)cc1`, for which the inhibition was 1.7% (inactive). For `CCN(CC)CCNS(=O)(=O)c1ccc2c3c(cccc13)C(=O)N2`, the inhibition is -8.8% (inactive). In the case of `COc1ccccc1Oc1c(C)oc2cc(OC(=O)c3ccco3)ccc2c1=O`, the inhibition is 18.7% (inactive). Consider `CC(C)N1C(=O)CC(Nc2cccc3cccc(N)c23)C1=O` (stereo not drawn), for which the inhibition was 0.8% (inactive). In the case of `Cc1cc[n+](-c2[nH]c(=O)sc2/C=N/N=C(\[O-])c2ccncc2)cc1`, the inhibition is -9.7% (inactive). `COc1ccc(OC)c2c1C(=O)c1ccccc1C2=O`: the inhibition was 44% (active). As to `COc1ccc(CN2C(=O)Cc3c2nc(N)c2c(N)nc(N4CCOCC4)c(C#N)c32)cc1`, the inhibition is 11% (inactive).

`Cc1ccc(C)c(-c2nc3ccc(N)cc3[nH]2)c1`: the inhibition was 8.5% (inactive). For the compound `O=c1nc2s/c(=C\c3ccco3)c(=O)n2nc1Cc1ccccc1`, the inhibition was 26.6% (inactive).

As for `Cc1nnc(N/N=C\c2ccc(-c3ccccc3[N+](=O)[O-])o2)n1N`, the inhibition was -4.6% (inactive). As to `C=CCOC(=O)C(C#N)c1nc2ccccc2nc1N1CCN(Cc2ccccc2)CC1` (stereo not drawn), the inhibition was 22.9% (inactive). `COc1ccc(/C=C/c2cc(C(=O)O)c3ccccc3n2)cc1`: the inhibition is 21.4% (inactive). On to `Oc1ccc(NC(=S)Nc2ccc(O)cc2)cc1`, for which the inhibition was 19.5% (inactive).

Consider `COc1ccc(-c2nc3ccncc3[nH]2)cc1OC`, for which the inhibition was 11.1% (inactive). As to `O=C(NC1(O)C(=O)c2ccccc2C1=O)c1ccccc1`, the inhibition was 101% (active).

With `COc1ccc(/C=C2/C(=O)N(c3ccccc3)N=C2C)cc1OC`, the inhibition is 38.1% (inactive). `COCCNC(=O)Nc1ccc2nc(-c3ccco3)c(-c3ccco3)nc2c1`: the inhibition is 102% (active). For `CC(=O)NC(=S)Nc1ccc(NC(=S)NC(=O)/C=C/c2ccco2)cc1`, the inhibition is 7.8% (inactive). Consider `Cc1ccc(/C=c2\sc3nc(-c4ccco4)nn3c2=O)o1`, for which the inhibition was 83.3% (active). On to `CCCN(CC1CC1)c1nc(N)c2c(N)nc(OC)cc2c1C#N`, for which the inhibition is 16.9% (inactive). `N#Cc1c(N)n(-c2cccc(C(=O)O)c2)c2nc3ccccc3nc12`: the inhibition is 43% (active). As for `COc1ccccc1/C=C/C=N/NC(=O)c1cc(-c2ccco2)[nH]n1`, the inhibition is 60.4% (active). Turning to `Cc1ccc(NC(=O)CN2C(=O)S/C(=C/c3ccc(-c4cc(C(=O)O)ccc4C)o3)C2=O)cc1C`, the inhibition is 101% (active). On to `CN(CCC#N)C(=O)COC(=O)c1c2c(nc3ccccc13)/C(=C/c1ccco1)CC2`, for which the inhibition is 43.2% (active). Consider `O=C(c1cccn2c(=O)c3cc4ccccc4cc3nc12)N1CCN(c2ccccc2)CC1`, for which the inhibition was 27.6% (inactive).

As to `C=CCN(CC=C)C(=S)Nc1ccc2nsnc2c1`, the inhibition was 23.6% (inactive). On to `O=C1c2nc3cc(-c4ccco4)[nH]n3c(=O)c2CN1C1CCCCC1`, for which the inhibition was 6.6% (inactive). The figure for `C[n+]1cccc2ccc3c(c21)OC(N)=C(C#N)C3c1ccccc1` (stereo not drawn) is -6.6% (inactive).
